# A number with no mark means an inactive call.
# Experiments:
# Experiment in all cases: log2 ratio of Biotin-Ahx-Ub-VS probe labelling (fragment/DMSO); higher = less target engagement (more negative = stronger competition), active = hit call of the paper (q ≤ 0.05, log2 ratio ≤ -1)
# Settings in all cases: compound concentration: 200 uM; treatment time: 3 h
# [1] = target: T1, ALG13 (UniProt Q9NP73)
# T1 sequence (whole entry): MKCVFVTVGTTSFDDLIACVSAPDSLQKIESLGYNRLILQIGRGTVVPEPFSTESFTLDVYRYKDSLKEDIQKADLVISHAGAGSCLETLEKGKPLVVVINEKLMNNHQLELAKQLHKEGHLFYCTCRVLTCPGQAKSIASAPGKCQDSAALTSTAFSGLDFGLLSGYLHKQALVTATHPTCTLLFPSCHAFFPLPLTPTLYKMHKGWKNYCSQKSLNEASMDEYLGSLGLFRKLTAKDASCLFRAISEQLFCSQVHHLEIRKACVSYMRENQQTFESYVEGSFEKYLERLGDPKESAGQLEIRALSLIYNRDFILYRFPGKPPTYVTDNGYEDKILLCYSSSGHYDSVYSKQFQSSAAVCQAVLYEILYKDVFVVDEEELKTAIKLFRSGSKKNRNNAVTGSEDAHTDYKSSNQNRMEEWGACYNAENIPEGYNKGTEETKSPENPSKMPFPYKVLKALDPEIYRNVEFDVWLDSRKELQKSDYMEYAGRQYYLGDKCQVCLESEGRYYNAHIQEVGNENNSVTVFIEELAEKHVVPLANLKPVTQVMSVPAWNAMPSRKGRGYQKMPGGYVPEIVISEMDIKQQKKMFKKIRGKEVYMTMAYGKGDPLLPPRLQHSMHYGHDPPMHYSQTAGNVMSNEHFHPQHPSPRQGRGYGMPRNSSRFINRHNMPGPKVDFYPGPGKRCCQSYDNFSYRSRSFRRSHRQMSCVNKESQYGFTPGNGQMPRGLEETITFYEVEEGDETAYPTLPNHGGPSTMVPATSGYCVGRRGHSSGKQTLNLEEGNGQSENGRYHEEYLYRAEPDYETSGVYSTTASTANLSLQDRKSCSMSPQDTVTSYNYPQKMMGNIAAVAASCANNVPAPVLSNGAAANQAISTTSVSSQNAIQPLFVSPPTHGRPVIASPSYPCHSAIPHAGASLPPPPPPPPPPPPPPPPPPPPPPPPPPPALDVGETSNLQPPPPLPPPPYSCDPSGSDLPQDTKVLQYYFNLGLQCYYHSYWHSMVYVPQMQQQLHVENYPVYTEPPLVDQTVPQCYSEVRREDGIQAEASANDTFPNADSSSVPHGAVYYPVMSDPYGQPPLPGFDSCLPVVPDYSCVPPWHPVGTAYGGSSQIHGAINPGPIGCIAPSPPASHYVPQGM
# How it was run: (§1)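 HEK293T lysate (495 µg per sample, in Tris/CHAPS/IGEPAL buffer with protease inhibitors) was treated in triplicate with fragment at 200 µM or with DMSO for 3 h. It was then treated with Biotin-Ahx-Ub-VS (0.5 µM final) for 1 h. Labelled DUBs were NeutrAvidin-enriched, digested with LysC and trypsin, and run by diaPASEF LC-MS/MS. Spectronaut label-free quantities were global-median-normalised. Values are average log2 ratios fragment/DMSO by unpaired t-test, using proteins with ≥2 unique peptides.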
# [2] = target: ATXN3 (UniProt P54252)
# How it was run: as §1
# [3] = target: T2, BAP1 (UniProt Q92560)
# T2 sequence (whole entry): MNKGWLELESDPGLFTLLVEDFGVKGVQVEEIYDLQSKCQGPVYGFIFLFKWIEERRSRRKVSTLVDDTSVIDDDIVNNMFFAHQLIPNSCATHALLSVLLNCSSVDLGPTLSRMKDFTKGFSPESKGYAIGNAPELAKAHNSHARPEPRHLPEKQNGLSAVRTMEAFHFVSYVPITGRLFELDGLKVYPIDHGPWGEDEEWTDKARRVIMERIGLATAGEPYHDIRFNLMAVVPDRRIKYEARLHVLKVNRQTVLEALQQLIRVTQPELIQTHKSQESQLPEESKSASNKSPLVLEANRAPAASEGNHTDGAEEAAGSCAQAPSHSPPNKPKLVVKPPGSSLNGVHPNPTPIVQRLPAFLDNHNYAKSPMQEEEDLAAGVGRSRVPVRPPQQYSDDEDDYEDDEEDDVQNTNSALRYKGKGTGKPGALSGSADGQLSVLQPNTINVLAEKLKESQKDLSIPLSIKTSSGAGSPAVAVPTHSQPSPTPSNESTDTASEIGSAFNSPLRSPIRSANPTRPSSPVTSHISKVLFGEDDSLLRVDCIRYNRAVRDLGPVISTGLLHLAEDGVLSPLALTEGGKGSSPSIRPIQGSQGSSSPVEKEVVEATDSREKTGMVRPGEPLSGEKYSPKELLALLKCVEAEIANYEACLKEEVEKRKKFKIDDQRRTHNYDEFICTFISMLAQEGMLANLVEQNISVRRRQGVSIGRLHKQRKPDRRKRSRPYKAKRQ
# How it was run: as §1
# [4] = target: EIF3F (UniProt O00303)
# How it was run: as §1
# [5] = target: EIF3H (UniProt O15372)
# How it was run: as §1
# [6] = target: T3, FAM105A (UniProt Q9NUU6)
# T3 sequence (whole entry): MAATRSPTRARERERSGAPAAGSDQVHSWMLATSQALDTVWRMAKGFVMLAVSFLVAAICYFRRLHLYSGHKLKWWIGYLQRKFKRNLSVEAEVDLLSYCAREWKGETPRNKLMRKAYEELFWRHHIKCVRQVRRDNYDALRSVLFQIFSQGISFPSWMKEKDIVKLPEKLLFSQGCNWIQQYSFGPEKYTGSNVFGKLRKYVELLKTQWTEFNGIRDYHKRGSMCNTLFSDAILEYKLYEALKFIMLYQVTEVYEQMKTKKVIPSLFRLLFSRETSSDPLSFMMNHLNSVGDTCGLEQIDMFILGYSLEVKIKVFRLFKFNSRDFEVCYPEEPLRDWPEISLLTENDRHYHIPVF
# How it was run: as §1
# [7] = target: OTUB1 (UniProt Q96FW1)
# How it was run: as §1
# [8] = target: T4, OTUD4 (UniProt Q01804)
# T4 sequence (whole entry): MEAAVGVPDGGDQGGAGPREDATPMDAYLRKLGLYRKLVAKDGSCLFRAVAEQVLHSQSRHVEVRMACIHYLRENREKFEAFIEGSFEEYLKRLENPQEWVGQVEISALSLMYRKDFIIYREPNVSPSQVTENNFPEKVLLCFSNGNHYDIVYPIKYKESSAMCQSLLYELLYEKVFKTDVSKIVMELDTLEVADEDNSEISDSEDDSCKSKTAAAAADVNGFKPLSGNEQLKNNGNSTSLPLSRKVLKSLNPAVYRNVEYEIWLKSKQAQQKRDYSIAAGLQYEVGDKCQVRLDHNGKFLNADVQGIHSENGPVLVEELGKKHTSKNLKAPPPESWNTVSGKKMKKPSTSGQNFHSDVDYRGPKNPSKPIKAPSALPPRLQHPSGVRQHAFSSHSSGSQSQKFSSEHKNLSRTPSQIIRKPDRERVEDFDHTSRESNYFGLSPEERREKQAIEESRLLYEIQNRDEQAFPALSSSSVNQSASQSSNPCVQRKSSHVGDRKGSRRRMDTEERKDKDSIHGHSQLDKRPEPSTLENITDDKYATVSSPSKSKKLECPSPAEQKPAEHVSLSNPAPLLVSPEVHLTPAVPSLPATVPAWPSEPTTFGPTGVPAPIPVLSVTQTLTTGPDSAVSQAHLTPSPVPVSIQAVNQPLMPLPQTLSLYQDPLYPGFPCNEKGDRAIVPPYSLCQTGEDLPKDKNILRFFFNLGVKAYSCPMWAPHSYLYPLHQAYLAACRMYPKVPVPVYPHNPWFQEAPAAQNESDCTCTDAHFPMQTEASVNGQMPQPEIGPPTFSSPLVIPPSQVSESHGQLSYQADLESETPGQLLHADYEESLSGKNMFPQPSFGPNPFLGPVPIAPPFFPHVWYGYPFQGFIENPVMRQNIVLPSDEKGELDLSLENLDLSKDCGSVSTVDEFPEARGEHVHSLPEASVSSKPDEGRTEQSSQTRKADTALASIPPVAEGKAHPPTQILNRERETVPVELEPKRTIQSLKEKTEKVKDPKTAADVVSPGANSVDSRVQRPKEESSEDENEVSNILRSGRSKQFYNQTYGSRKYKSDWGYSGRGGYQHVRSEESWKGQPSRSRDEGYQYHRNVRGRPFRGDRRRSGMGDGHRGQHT
# How it was run: as §1
# [9] = target: T5, OTUD5 (UniProt Q96G74)
# T5 sequence (whole entry): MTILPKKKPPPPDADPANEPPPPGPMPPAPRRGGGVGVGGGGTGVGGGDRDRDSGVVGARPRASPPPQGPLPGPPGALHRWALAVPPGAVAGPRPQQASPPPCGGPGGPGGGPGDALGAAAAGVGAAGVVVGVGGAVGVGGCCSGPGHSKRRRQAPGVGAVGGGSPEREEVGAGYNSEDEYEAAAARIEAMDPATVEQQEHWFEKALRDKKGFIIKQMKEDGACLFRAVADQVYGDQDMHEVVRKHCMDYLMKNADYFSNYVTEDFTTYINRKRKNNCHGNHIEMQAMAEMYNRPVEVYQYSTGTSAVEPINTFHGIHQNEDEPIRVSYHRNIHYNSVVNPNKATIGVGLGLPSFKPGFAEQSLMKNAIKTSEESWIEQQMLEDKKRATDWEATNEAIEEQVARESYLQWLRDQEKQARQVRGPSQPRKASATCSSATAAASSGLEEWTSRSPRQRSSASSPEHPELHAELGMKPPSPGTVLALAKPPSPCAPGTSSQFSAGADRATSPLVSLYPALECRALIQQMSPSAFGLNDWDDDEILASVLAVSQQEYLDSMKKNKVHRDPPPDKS
# How it was run: as §1
# OTUB1, sequence (Q96FW1 whole entry): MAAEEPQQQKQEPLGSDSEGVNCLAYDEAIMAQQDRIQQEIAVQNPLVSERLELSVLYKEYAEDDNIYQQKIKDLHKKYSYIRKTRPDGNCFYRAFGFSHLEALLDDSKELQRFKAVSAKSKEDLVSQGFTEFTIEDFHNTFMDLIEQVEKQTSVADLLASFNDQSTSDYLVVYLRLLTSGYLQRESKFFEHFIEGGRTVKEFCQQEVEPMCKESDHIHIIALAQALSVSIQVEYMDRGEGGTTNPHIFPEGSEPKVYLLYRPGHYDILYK
# EIF3F, sequence (O00303 whole entry): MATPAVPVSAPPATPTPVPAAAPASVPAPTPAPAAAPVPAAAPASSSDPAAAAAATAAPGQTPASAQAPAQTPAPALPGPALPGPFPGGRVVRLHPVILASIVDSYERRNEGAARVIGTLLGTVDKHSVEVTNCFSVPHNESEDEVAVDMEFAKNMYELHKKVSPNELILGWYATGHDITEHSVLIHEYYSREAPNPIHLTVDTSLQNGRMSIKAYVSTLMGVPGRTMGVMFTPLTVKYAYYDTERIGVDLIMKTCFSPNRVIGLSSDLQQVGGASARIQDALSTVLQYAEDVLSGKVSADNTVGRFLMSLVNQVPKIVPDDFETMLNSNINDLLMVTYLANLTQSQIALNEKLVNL
# EIF3H, sequence (O15372 whole entry): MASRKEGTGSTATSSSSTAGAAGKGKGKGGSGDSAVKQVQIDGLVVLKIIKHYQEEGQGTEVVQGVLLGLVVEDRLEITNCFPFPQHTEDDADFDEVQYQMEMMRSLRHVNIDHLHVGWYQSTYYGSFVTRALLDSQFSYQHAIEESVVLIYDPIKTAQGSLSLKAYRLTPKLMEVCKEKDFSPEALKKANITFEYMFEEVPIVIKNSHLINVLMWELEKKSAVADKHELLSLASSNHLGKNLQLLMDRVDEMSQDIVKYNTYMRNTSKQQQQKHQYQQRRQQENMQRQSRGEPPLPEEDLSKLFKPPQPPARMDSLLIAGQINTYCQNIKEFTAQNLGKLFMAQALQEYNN
# ATXN3, sequence (P54252 whole entry): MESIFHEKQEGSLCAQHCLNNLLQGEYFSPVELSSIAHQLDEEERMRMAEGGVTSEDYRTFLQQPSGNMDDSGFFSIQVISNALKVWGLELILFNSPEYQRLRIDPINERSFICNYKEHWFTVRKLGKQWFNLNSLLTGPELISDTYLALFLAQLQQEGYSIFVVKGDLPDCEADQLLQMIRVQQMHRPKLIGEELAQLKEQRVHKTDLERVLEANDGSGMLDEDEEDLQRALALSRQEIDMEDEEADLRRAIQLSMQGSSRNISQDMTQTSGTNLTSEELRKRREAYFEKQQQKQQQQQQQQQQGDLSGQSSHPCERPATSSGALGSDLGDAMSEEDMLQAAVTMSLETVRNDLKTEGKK
compound,measurement,setting,value
N#Cc1ccccc1N1CCN(C(=O)CCl)CC1,log2 ratio of Biotin-Ahx-Ub-VS probe labelling,[1],-0.383
same,log2 ratio of Biotin-Ahx-Ub-VS probe labelling,[2],-1.16 (active)
same,log2 ratio of Biotin-Ahx-Ub-VS probe labelling,[3],-1.32 (active)
same,log2 ratio of Biotin-Ahx-Ub-VS probe labelling,[4],-0.123
same,log2 ratio of Biotin-Ahx-Ub-VS probe labelling,[5],-0.0881
same,log2 ratio of Biotin-Ahx-Ub-VS probe labelling,[6],0.162
same,log2 ratio of Biotin-Ahx-Ub-VS probe labelling,[7],-0.449
same,log2 ratio of Biotin-Ahx-Ub-VS probe labelling,[8],-0.714
same,log2 ratio of Biotin-Ahx-Ub-VS probe labelling,[9],-0.872

# Source: the supplement of paper PMC11732987, “Enantioselective OTUD7B fragment discovery through chemoproteomics screening and high-throughput optimisation” (Communications Chemistry, 2025)
